PubChem BioAssay (NCATS)
Unmarked numbers belong to inactive results. Results filed as inconclusive are left out. Calls of active or inactive are those of the source. Unless noted, calls follow the shape of the dose curve; as a rule, active = well fitted curve in the direction sought with a large enough effect; inconclusive = small, poorly fitted or top-dose-only effect, or another doubt; inactive = no such curve, though single readings can be large; an effect the other way counts as inactive or inconclusive.

Legend:
[1] = molecular target: Lysosomal acid glucosylceramidase (Homo sapiens) (UniProt P04062); experiment: Glucocerebrosidase-p2 (AID 348; in the data active = potency below about 10 µM; also: potency is read from the fitted curve at half-maximal effect); details: purified GBA, blue fluorogenic substrate, 40 min
Chain of Lysosomal acid glucosylceramidase (Homo sapiens) (P04062 whole entry, looked up): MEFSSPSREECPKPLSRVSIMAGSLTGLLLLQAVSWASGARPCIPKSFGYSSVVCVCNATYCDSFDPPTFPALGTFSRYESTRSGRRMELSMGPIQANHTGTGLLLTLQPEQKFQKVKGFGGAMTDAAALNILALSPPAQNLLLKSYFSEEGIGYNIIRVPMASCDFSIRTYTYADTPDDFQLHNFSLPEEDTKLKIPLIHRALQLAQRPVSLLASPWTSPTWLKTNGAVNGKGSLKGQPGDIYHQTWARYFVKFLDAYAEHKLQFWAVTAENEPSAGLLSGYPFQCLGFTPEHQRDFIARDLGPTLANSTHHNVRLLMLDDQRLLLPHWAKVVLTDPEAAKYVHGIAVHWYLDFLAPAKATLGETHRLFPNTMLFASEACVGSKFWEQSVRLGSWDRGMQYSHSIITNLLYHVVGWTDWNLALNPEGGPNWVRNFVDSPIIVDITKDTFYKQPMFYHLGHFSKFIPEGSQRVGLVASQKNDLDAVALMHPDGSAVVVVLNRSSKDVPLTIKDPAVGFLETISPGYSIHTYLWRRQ
In short: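 Normal human glucocerebrosidase (0.2 nM) with blue fluorogenic substrate (80 uM final) in citrate/phosphate pH 5.9 with 10mM sodium taurocholate, 0.01% tween-20; 40 min RT, NaOH/glycine stop; fluorescence Ex 365/Em 440; AC50 from a titration from 0.6 nM upwards.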

[2] = molecular target: Cytochrome P450 1A2 (Homo sapiens) (UniProt P05177); experiment: p450-cyp1a2 (AID 410; calls by dose curve; also: potency is read from the fitted curve at half-maximal effect); details: recombinant CYP1A2, luciferin-ME demethylation, luminescence; series mostly up to 57 µM
Chain of Cytochrome P450 1A2 (Homo sapiens) (P05177 whole entry, looked up): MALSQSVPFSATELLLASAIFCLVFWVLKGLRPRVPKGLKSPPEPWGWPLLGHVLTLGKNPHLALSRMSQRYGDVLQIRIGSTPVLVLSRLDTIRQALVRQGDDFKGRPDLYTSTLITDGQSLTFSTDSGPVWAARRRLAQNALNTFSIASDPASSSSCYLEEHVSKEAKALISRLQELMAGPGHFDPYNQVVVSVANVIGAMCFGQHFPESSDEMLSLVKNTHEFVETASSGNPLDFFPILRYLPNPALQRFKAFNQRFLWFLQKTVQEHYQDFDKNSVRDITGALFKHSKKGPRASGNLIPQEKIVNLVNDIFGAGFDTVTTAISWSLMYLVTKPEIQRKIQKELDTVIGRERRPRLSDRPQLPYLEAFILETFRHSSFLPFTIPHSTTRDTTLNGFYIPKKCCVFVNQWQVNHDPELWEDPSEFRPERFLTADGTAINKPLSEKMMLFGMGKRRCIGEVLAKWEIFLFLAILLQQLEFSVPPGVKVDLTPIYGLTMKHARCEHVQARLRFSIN
In short: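 20nM CYP1A2, 100uM Luciferin-ME (=Km), 100mM KPO4; cpd 10 min RT; +NADPH regen, 60 min RT; stop/detect 20 min; luminescence. Normalized to furafylline 57 uM = full inhibition.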

[3] = Stat Signaling Pathway (AID 446; active = well fitted curve in either direction with a large enough effect, not every such curve was filed as active;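 also: ME-180 cervical cancer cells given 40 pM IL-6 alongside compound; SIE-controlled beta-lactamase reporter measured as 460/530 nm FRET emission ratio; % is scaled to controls: 0 for no effect and ±100 for the full control effect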); details: ME-180 SIE beta-lactamase reporter, IL-6 stimulated, 5 h; at 7.69 µM (top of the series) unless noted
In short: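 Emission at 460 and 530 nm (excitation 405 nm) reports SIE-controlled beta-lactamase in ME-180 cells. Cells received compound with 40 pM IL-6 for 5 hrs at 37 C; data scaled between 300 pM IL-6 and 125 nM JAK-inhibitor controls.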

[4] = molecular target: Glucocorticoid receptor (Homo sapiens) (UniProt P04150); experiment: GR-GFP Redistribution (AID 450;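 active = compounds whose dose series gives a full or clear partial fitted curve of increased nuclear translocation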; also: potency is read from the fitted curve at half-maximal effect); details: U2OS GR-GFP nuclear translocation, laser cytometry, 2 h
Chain of Glucocorticoid receptor (Homo sapiens) (P04150 whole entry, looked up, the tested form may be a part): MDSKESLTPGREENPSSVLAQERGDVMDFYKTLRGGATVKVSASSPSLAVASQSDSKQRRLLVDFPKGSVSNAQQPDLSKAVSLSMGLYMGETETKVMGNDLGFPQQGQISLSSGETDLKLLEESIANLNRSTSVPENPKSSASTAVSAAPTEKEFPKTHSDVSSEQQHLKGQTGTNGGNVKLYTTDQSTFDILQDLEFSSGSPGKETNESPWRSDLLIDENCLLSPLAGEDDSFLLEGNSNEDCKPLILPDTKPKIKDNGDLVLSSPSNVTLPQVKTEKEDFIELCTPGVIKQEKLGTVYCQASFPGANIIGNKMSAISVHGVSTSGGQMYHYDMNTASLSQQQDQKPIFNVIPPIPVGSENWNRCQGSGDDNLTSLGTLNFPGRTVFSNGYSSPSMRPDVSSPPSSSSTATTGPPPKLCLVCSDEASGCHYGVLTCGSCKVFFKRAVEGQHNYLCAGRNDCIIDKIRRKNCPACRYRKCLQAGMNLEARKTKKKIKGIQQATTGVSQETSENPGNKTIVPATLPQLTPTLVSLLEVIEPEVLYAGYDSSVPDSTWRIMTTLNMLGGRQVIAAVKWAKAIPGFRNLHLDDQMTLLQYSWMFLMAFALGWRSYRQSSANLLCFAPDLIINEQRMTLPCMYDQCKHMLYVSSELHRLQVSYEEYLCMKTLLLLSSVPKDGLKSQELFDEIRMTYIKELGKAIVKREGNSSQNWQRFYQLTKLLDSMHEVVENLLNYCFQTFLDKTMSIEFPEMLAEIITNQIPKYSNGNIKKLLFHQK

[5] = molecular target: Glucocorticoid receptor (Homo sapiens) (UniProt P04150); experiment: GR-EFC Redistribution (AID 451; calls by dose curve; also: potency is read from the fitted curve at half-maximal effect); details: CHO-K1 GR-EFC translocation, beta-gal luminescence, 2 h
In short: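 CHO-K1 cells stably expressing nuclear-localized β-gal enzyme acceptor and GR fused C-terminally to the enzyme donor fragment; ligand-driven nuclear translocation restores β-gal by complementation. Compounds titrated up to 46 uM final, 2 h at 37 °C; luminescence read.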

[6] = molecular target: Cytochrome P450 3A4 (Homo sapiens) (UniProt P08684); experiment: qHTS Assay for Inhibitors and Substrates of Cytochrome P450 3A4 (AID 884); details: recombinant CYP3A4, Luciferin-PPXE luminescence; series mostly up to 57.1 µM; also: potency is read from the fitted curve at half-maximal effect; nearly all actives have a fitted effect of over 50% in size
Chain of Cytochrome P450 3A4 (Homo sapiens) (P08684 whole entry, looked up): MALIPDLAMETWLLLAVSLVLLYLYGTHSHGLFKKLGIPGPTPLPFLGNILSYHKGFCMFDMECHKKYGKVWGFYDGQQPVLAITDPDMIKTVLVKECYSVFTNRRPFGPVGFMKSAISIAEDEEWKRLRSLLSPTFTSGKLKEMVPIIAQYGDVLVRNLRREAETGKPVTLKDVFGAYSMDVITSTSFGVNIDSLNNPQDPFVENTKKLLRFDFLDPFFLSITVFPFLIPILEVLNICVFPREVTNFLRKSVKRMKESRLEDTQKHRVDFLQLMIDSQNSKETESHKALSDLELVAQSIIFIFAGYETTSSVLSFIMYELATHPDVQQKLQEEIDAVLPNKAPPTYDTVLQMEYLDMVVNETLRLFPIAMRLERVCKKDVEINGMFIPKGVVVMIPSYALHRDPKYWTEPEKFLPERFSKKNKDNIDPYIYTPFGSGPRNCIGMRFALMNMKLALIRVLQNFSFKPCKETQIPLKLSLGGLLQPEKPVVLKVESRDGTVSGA
In short: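 Luminescent readout of luciferin produced by CYP3A4 (20 nM) dealkylation of Luciferin-PPXE, 25 uM (its KM). NADPH-driven reaction ran 60 min at RT after 10 min compound preincubation; data scaled to 57 uM ketoconazole as 100% inhibition.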

[7] = molecular target: Cytochrome P450 3A4 (Homo sapiens) (UniProt P08684); experiment: qHTS Assay for Activators of Cytochrome P450 3A4 (AID 885); details: recombinant CYP3A4, Luciferin-PPXE luminescence, 60 min; series mostly up to 57.1 µM; also: nearly all actives have a fitted effect of over 65% in size
In short: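 Activators are scored by enhanced luminescence from CYP3A4 conversion of luciferin-PPXE (25uM, equal to KM) to luciferin, after 60 min at RT with an NADPH-regenerating system.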

[8] = molecular target: Cytochrome P450 2C19 (Homo sapiens) (UniProt P33261); experiment: qHTS Assay for Inhibitors and Substrates of Cytochrome P450 2C19 (AID 899); details: recombinant CYP2C19, luciferin-H EGE luminescence; series mostly up to 57.1 µM; also: potency is read from the fitted curve at half-maximal effect; nearly all actives have a fitted effect of over 60% in size
Chain of Cytochrome P450 2C19 (Homo sapiens) (P33261 whole entry, looked up): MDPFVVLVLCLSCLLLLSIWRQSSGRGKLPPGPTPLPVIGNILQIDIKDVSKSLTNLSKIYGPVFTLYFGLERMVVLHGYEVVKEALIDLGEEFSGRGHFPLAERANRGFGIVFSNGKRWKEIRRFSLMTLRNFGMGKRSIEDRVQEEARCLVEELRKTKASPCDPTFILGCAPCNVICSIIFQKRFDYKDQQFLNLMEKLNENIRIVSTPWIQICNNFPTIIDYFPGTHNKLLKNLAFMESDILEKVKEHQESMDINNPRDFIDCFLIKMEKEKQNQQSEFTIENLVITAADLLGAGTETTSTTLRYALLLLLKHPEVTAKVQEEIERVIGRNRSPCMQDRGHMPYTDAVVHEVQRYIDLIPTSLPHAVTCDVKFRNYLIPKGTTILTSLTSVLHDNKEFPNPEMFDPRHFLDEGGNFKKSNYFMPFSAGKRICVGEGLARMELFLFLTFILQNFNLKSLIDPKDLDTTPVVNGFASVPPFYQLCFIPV
In short: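 NADPH-dependent conversion of Luciferin-H EGE (10uM, at KM) by 5nM enzyme in 50mM KPO4, 60 min at 37C following 10 min compound preincubation. Stopped with luciferin detection buffer; luminescence read after 20 min.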

[9] = molecular target: Dual specificity protein kinase CLK4 (Homo sapiens) (UniProt Q9HAZ1); experiment: qHTS Assay for Inhibitors of CDC-like Kinase 4 (Kinase-Glo Assay) (AID 1770); details: recombinant Clk4, Kinase-Glo ATP depletion luminescence; series mostly up to 66.7 µM; also: potency is read from the fitted curve at half-maximal effect; nearly all actives have a fitted effect of over 65% in size
Chain of Dual specificity protein kinase CLK4 (Homo sapiens) (Q9HAZ1 whole entry, looked up): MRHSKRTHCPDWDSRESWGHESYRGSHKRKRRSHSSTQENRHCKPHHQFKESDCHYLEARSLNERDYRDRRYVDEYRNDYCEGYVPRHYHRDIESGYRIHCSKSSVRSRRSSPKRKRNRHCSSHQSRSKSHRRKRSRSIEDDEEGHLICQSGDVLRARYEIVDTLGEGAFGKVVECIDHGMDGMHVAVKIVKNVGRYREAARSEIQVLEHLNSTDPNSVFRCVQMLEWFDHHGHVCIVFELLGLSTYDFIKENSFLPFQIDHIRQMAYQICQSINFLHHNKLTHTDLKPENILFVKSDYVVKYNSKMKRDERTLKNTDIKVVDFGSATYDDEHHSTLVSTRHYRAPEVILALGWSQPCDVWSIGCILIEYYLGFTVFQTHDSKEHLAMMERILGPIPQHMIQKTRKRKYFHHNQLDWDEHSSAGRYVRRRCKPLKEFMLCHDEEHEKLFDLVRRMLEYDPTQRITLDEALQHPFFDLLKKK
In short: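 Luminescent ATP-depletion read-out (Kinase-Glo) after 4.5 h room-temperature reaction of Clk4 (25 nM final) with RS peptide (100 uM) and ATP (1 uM), pH 7.5 Tris buffer with MgCl2 and DTT.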

[10] = molecular target: Dual specificity protein kinase CLK4 (Homo sapiens) (UniProt Q9HAZ1); experiment: qHTS Assay for Inhibitors of CDC-like Kinase 4 (ADP-Glo Assay) (AID 1771); details: recombinant CLK4, ADP-Glo luminescence; series mostly up to 80 µM; also: potency is read from the fitted curve at half-maximal effect; nearly all actives have a fitted effect of over 70% in size
In short: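 25 nM Clk4, 100 uM RS peptide, 1 uM ATP (final); 2 mM MgCl2, 0.5 mM EGTA, 2.5 mM DTT, 0.01% Triton X-100; 1 hr RT. ADP-Glo readout: ATP depletion 45 min, conversion/luciferase 30 min, luminescence.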

[11] = molecular target: Ubiquitin carboxyl-terminal hydrolase 1 (Homo sapiens) (UniProt O94782); experiment: Inhibitors of USP1/UAF1: Pilot qHTS (AID 504865); details: purified USP1/UAF1, Ub-rhodamine cleavage fluorescence; series mostly up to 54.9 µM;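 also: rhodamine fluorescence freed from ubiquitin-rhodamine substrate followed over time; top concentration of the series differs between compounds; % is scaled to controls: 0 for no effect and ±100 for the full control effect; nearly all actives have a fitted effect of over 35% in size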
Chain of Ubiquitin carboxyl-terminal hydrolase 1 (Homo sapiens) (O94782 whole entry, looked up): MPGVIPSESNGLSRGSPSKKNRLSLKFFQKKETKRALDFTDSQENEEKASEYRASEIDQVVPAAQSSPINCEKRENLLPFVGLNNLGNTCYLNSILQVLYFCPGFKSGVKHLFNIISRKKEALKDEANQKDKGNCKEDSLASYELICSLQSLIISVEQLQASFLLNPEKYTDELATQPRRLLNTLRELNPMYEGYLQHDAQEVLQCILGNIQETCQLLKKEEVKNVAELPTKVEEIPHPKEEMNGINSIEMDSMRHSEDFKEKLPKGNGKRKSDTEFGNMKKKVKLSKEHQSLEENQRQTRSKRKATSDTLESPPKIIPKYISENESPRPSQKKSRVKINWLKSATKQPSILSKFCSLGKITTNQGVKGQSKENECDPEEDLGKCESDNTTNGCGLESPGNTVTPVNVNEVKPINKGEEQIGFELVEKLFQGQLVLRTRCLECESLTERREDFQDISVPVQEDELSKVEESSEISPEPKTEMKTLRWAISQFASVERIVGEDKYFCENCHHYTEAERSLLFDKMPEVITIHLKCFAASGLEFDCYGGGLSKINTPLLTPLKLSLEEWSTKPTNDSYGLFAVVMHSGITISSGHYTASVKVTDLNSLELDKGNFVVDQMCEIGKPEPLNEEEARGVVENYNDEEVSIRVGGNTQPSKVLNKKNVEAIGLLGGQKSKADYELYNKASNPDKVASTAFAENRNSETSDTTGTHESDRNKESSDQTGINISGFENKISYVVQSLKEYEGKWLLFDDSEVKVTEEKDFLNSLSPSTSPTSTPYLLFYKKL
In short: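 Deubiquitinase activity followed as kinetic rhodamine fluorescence release from 150 nM Ub-Rho. 1 nM USP1/UAF1 with compound, after 15 min room-temperature preincubation, in HEPES pH 7.8 buffer containing TCEP, EDTA, BSA and Tween-20.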

[12] = Primary qHTS for small molecule stabilizers of the endoplasmic reticulum resident proteome: Secreted ER Calcium Modulated Protein (SERCaMP) assay (AID 1508630); details: SH-SY5Y GLuc-SERCaMP (Gaussia luciferase released on ER calcium loss) secretion, thapsigargin, luminescence; series mostly up to 38.4 µM; also: % is scaled to controls: 0 for no effect and ±100 for the full control effect
In short: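 The SH-SY5Y reporter protocol was run at 3 concentrations up to 38.3 uM (primary) or 11 concentrations (follow-up): 16 h compound, 100 nM thapsigargin for 4 h, then extracellular luciferase luminescence.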

[13] = NFAT Signaling Pathway (AID 444; active = well fitted curve in either direction with a large enough effect, not every such curve was filed as active;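 also: carbachol stimulus at about its EC50 of 1 µM final; % is scaled to controls: 0 for no effect and ±100 for the full control effect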); details: Jurkat NFAT-bla M1, carbachol, beta-lactamase ratio, 5 h; at 7.69 µM (top of the series) unless noted
In short: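 Jurkat cells carrying an NFAT-driven β-lactamase reporter and co-transfected muscarinic M1 receptor were treated with compound plus carbachol (1 uM final, an EC50 level) for 5 h at 37 °C. CCF4 loading followed for 1 h at RT; 460/530 nm ratio gave %activity.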

[14] = molecular target: Mitogen-activated protein kinase 10 (Mus musculus) (UniProt Q61831); experiment: JNK3 AlphaScreen Assay (AID 530; active = well fitted curve in either direction with a large enough effect, not every such curve was filed as active;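 also: kinase came from lysate of stimulated human HepG2 cells; signal reports phosphorylation of biotinylated GST-cJun 1-79 at Ser73 with 10 µM ATP; % is scaled to controls: 0 for no effect and ±100 for the full control effect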); details: JNK3 lysate, c-Jun phosphorylation; series mostly up to 57.1 µM
In short: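 Biotinylated GST-cJun(1-79) served as substrate for JNK3 in HepG2 lysates stimulated with IL-1beta and TNF-alpha. ATP was 10 uM final, pH 7.6. Ser73 phosphorylation was quantified by AlphaScreen (680 nm excitation).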

[15] = molecular target: Cytochrome P450 2D6 (Homo sapiens) (UniProt P10635); experiment: qHTS Assay for Inhibitors and Substrates of Cytochrome P450 2D6 (AID 891); details: recombinant CYP2D6, luciferin-ME EGE luminescence; series mostly up to 57.1 µM; also: potency is read from the fitted curve at half-maximal effect; nearly all actives have a fitted effect of over 60% in size
Chain of Cytochrome P450 2D6 (Homo sapiens) (P10635 whole entry, looked up): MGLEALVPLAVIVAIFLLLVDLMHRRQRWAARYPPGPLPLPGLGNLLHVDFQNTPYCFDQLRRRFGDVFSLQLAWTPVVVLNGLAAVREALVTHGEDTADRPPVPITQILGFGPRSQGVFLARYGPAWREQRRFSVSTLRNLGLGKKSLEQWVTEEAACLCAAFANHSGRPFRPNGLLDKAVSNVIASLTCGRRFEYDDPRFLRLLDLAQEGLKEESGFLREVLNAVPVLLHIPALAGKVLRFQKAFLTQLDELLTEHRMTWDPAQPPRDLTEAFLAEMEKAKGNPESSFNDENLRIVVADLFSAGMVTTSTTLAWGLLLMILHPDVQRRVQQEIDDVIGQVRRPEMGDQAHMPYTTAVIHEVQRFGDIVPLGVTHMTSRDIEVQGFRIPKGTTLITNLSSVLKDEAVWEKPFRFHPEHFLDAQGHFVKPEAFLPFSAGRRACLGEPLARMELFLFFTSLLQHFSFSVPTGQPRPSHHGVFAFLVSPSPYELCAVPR
In short: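 Luminescent read-out of luciferin formed by 5 nM human CYP2D6 demethylating 30 uM Luciferin-ME EGE (Km level) over 60 min at room temperature after NADPH regeneration addition. Data normalized to full inhibition by 1.43 uM quinidine.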

[16] = AP1 Signaling Pathway (AID 357; active = well fitted curve in either direction with a large enough effect, not every such curve was filed as active; also: % is scaled to controls: 0 for no effect and ±100 for the full control effect); details: ME-180 AP-1-bla reporter, EGF-induced, beta-lactamase ratio, 5 h; at 7.69 µM (top of the series) unless noted
In short: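 ME-180 cells with beta-lactamase reporter under AP-1 response element, stimulated with EC50 EGF; compounds tested in titration series, 5 h at 37 °C. CCF4 substrate added 2.5 h at room temperature; 460/530 nm emission ratio gave %activity and AC50.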

[17] = molecular target: 3',5'-cyclic-AMP phosphodiesterase 4B (Homo sapiens) (UniProt Q07343); experiment: qHTS Assay for Inhibitors of PDE-IV (AID 607; active = well fitted activation curve with a large enough effect in the main read-out, with a control signal flat, not every such curve was filed as active; also: % of control where 0% means no effect); details: HEK293 ACTOne CNG channel cells, membrane potential fluorescence; series mostly up to 22.9 µM
In short: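 The readout is membrane depolarisation from a cAMP-sensing CNG channel, detected with a potential dye at ex 535/em 590. Cells were HEK293-derived (endogenous PDE-IV) at 1000 cells/well, titrated up to 22.9 uM final.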

Row | SMILES | Potency [1] | Potency [2] | activity, negative = inhibition [3] | Potency [4] | Potency [5] | Potency [6] | Potency [7] | Potency [8] | Potency [9] | Potency [10] | Potency [11] | outcome [12] | activity change, negative = inhibition [13] | Potency [14] | Potency [15] | activity change, negative = inhibition [16] | Potency [17]
1 | CN(C)c1ccc(-c2cncnc2Nc2ccc(F)cc2)cc1 | > 11.4 µM | 0.501 µM (active) | -2.86% | > 46 µM | > 46 µM | 0.794 µM (active) | inactive | 0.794 µM (active) | 10 µM (active) | 10 µM (active) | inactive | inactive |  |  |  |  | 
2 | COc1ccccc1CNc1ncnc2ccc(-c3ccc4c(c3)OCO4)cc12 | > 11.4 µM | 0.794 µM (active) | -7.21% | > 46 µM | > 46 µM | 1.26 µM (active) | inactive | 3.16 µM (active) | 0.0794 µM (active) | 0.158 µM (active) | inactive | inactive | -26.5% | inactive | 0.794 µM (active) |  | 
3 | COc1ccc2[nH]cc(CCNc3nc(-c4cccnc4)nc4ccccc34)c2c1 |  | 0.501 µM (active) | -15.6% | > 46 µM | > 46 µM | 1.58 µM (active) | inactive | 0.501 µM (active) | 11.2 µM (active) | 7.94 µM (active) | inactive | inactive |  | inactive | 6.31 µM (active) | -14.3% | 
4 | COc1ccccc1CNc1cc(-c2ccccc2Cl)ncn1 | > 11.4 µM |  | -1.65% | > 46 µM | > 46 µM |  | inactive |  | 25.1 µM (active) | 15.8 µM (active) | inactive | inactive | 0.444% | inactive |  | -13.2% | 
5 | CN(C)c1ccc(-c2ccc3ncnc(NC4CC4)c3c2)cc1 | > 11.4 µM | 0.2 µM (active) | -20.9% | > 46 µM | > 46 µM | 3.16 µM (active) | inactive |  | 3.55 µM (active) | 7.94 µM (active) | inactive | inactive |  | inactive |  |  | inactive
